Where a name gives a salt, the structure may show the parent alone.
Columns and labels:
Assay in all cases: Euclidean distance of Cell Painting phenotypic profile (signed KS, 77 features) to DMSO centroid (dimensionless distance); 5 or 10 uM (library dependent); higher = stronger phenotypic change vs DMSO (phenoactivity)
Details in all cases: 48 h
[1] = system: 786-O
Outline: (§1)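 Harmony extracted 77 features from 20X confocal images (9 fields/well) of stained cells, scoring each as a signed Kolmogorov-Smirnov statistic against same-plate vehicle wells. The cells, five cancer lines and a healthy fibroblast line, had received library compounds for 48 h at 10 or 5 uM depending on library, with 0.1% DMSO final. Phenoactivity is the Euclidean distance from each plate-position-corrected, correlation-weighted, top-dose replicate-averaged profile to the median vehicle profile.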

[2] = system: A549
Outline: as §1

[3] = system: DU145
Outline: as §1

[4] = system: FB
Outline: as §1

[5] = system: HEPG2
Outline: as §1

[6] = system: OVCAR4
Outline: as §1

SMILES | Euclidean distance [1] | Euclidean distance [2] | Euclidean distance [3] | Euclidean distance [4] | Euclidean distance [5] | Euclidean distance [6]
Cc1cn([C@@H]2C[C@@H](O)[C@H](CO)O2)c(=O)[nH]c1=O [Telbivudine] | 1.15 | 0.884 | 0.651 | 1.53 | 0.469 | 1.12
O=C(Nc1ccccc1Br)N[C@@H]1CCN(c2ccc(C(F)(F)F)cn2)C1 | 0.896 | 0.999 | 0.688 | 0.9 | 0.544 | 1.21
CC1Cc2ccccc2N1NC(=O)c1ccc(Cl)c(S(N)(=O)=O)c1 (stereo unspecified) [Indapamide] | 0.856 | 0.679 | 1.26 | 0.772 | 1.91 | 1.41
CO[C@@]1(NC(=O)Cc2cccs2)C(=O)N2C(C(=O)O)=C(COC(N)=O)CS[C@@H]21 [Cefoxitin] | 0.82 | 0.39 | 0.617 | 0.482 | 0.307 | 1.03
CCOC(=O)[C@H](CCc1ccccc1)N[C@@H](C)C(=O)N1[C@H](C(=O)O)C[C@H]2CCCC[C@@H]21 [Trandolapril] | 1.34 | 0.478 | 0.864 | 0.819 | 0.562 | 0.99
CCCc1cc(=O)[nH]c(=S)[nH]1 [Propylthiouracil] | 0.782 | 1.25 | 2.02 | 1.4 | 0.77 | 1.77
O=C(O)c1ccccc1C(=O)Nc1ccc(S(=O)(=O)Nc2nccs2)cc1 [Phthalylsulfathiazole] | 1.08 | 1.02 | 0.914 | 1.11 | 0.685 | 0.869
CCN(CC)CCNC(=O)c1cc(S(C)(=O)=O)ccc1OC [Tiapride Hydrochloride] | 0.725 | 0.496 | 0.652 | 0.955 | 0.542 | 0.874
CC(C)=CCC/C(C)=C/CC/C(C)=C/CC/C(C)=C/CC/C(C)=C/CC/C(C)=C/CC1=C(C)C(=O)c2ccccc2C1=O [Vitamin K2] | 1.17 | 1.16 | 1.1 | 0.823 | 0.747 | 1.54
CCCNCC(O)COc1ccccc1C(=O)CCc1ccccc1 (stereo unspecified) [Propafenone HCl] | 1.59 | 1.51 | 1.37 | 1.36 | 0.85 | 1.26
O=C(c1ccc(OCCCc2c[nH]cn2)cc1)C1CC1 [Ciproxifan] | 1.15 | 1.15 | 1.03 | 0.829 | 0.908 | 1.15
C[C@H](NC(=O)CCc1nc2ccccc2c(=O)[nH]1)c1ccccc1 | 1.42 | 1.74 | 1.13 | 1.04 | 1.15 | 1.27
CCCCOC(=O)c1ccc(O)cc1 [Butylparaben] | 1.05 | 1.03 | 1.11 | 1.03 | 0.462 | 1.66
CCOC(=O)C1=C(COCCN)NC(C)=C(C(=O)OC)C1c1ccccc1Cl (stereo unspecified) [Amlodipine] | 0.785 | 0.917 | 0.877 | 1.06 | 1.06 | 0.837
O=C(O)C1(c2ccc(-c3ccc(Cl)c(Cl)c3)c(F)c2)CC1 | 0.785 | 1.02 | 1.42 | 1.35 | 1.17 | 1.72
NC(=O)c1noc([C@H](CCCC2CCCCC2)CC(=O)NO)n1 | 1.23 | 0.66 | 0.701 | 1.25 | 0.93 | 0.933

SMILES | Euclidean distance [1] | Euclidean distance [2] | Euclidean distance [3] | Euclidean distance [4] | Euclidean distance [5] | Euclidean distance [6]
NCCS [2-Aminoethanethiol] | 1.12 | 0.781 | 1.46 | 0.594 | 0.508 | 1.1
COC(=O)c1ccc2c(c1)NC(=O)/C2=C(\Nc1ccc(N(C)C(=O)CN2CCN(C)CC2)cc1)c1ccccc1 [Nintedanib (BIBF 1120)] | 3.7 | 4.29 | 2.53 | 4.05 | 2.66 | 3.01
CN1CCC(NC(=O)c2cc(-c3c(O)cc(O)cc3Oc3ccc([N+](=O)[O-])cc3)on2)CC1 | 2.95 | 3.28 | 3.66 | 3.37 | 5.17 | 3.04
Cc1[nH]c(=O)c(C#N)cc1-c1ccncc1 [Milrinone] | 0.957 | 0.855 | 0.761 | 0.918 | 0.762 | 0.888
S=P(N1CC1)(N1CC1)N1CC1 [Thiotepa] | 2.52 | 3.76 | 2.03 | 2.35 | 2.68 | 3.07
N.N.O=C([O-])C[O-].[Pt+2] [Nedaplatin] | 3.19 | 2.86 | 4.02 | 3.24 | 2.92 | 2.99
COc1c(C)c2c(c(O)c1C/C=C(\C)CCC(=O)O)C(=O)OC2 [Mycophenolic acid] | 2.65 | 3.38 | 1.88 | 3.04 | 2.74 | 3.28
CC(C)C(=O)c1c(C(C)C)nn2ccccc12 [Ibudilast] | 0.973 | 0.58 | 0.981 | 0.71 | 0.459 | 1.29
CCOC(=O)[C@H](CCc1ccccc1)N[C@H]1CS[C@H](c2cccs2)CN(CC(=O)O)C1=O [Temocapril HCl] | 0.717 | 0.454 | 0.716 | 0.895 | 0.434 | 0.878
Cn1cc(-c2nc(N[C@@H]3CCCC[C@@H]3N)c(F)c3c2C(=O)NC3)cn1 | 2.54 | 2.93 | 2.88 | 2.99 | 1.85 | 2.99
O=c1cc(-c2ccc(O)cc2)oc2cc(O)cc(O)c12 [Apigenin] | 1.18 | 0.946 | 1.17 | 1.39 | 1.73 | 1.32
O=C(O)CC[C@H]1CC[C@@](c2cc(F)ccc2F)(S(=O)(=O)c2ccc(Cl)cc2)CC1 | 1.76 | 1.71 | 0.876 | 1.8 | 1.76 | 1.58
CNCC(=O)O [Sarcosine] | 1.77 | 0.92 | 1.05 | 1.13 | 0.831 | 1.75
COc1cc2c(cc1O)CC[C@@H]1[C@@H]2CC[C@]2(C)[C@@H](O)CC[C@@H]12 [2-Methoxyestradiol (2-MeOE2)] | 2.47 | 2.67 | 2.66 | 2.05 | 2.07 | 2.42
O=c1c(-c2ccc(O)cc2)coc2cc(O)cc(O)c12 [Genistein] | 1.75 | 1.52 | 1.14 | 1.28 | 0.498 | 1.13

— the supplement of paper PMC10127200
